Results reported in ChEMBL document CHEMBL3433997, “St. Jude Leishmania screening dataset” (2016).

Legend:
Assay type in all cases: functional
[1] = biological target: Solute carrier family 2, facilitated glucose transporter member 1 (Homo sapiens) (UniProt P11166); assay: ST_JUDE_LEISH: Cytotoxicity at 2uM final concentration against transgenic Leishmania Mexicana promastigotes LmGLUT1 that are glucose transport deficient and complemented with the human glucose transporter GLUT1. Activity is measured by DNA content using SYBR green in vitro
Chain of Solute carrier family 2, facilitated glucose transporter member 1 (Homo sapiens) (P11166 whole entry): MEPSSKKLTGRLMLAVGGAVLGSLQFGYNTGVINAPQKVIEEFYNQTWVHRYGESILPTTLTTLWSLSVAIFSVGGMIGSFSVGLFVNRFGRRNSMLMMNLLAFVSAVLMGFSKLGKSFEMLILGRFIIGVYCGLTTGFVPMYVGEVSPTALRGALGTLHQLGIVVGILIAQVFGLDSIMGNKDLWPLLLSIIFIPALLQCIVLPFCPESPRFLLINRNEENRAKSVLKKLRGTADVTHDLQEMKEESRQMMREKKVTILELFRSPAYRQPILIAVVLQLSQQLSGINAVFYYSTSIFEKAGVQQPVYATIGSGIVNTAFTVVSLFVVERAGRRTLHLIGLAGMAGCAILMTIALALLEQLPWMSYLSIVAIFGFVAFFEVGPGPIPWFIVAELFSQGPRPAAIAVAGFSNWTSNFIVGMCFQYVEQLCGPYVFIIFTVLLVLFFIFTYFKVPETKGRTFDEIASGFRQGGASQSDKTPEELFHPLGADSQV

[2] = biological target: Hexose transporter 1 (Plasmodium falciparum) (UniProt O97467); assay: ST_JUDE_LEISH: Cytotoxicity at 2uM final concentration against transgenic Leishmania Mexicana promastigotes LmPfHT that are glucose transport deficient and complemented with the Plasmodium falciparum hexose transporter. Activity is measured by DNA content using SYBR green in vitro
[3] = biological target: Glucose transporter (Leishmania mexicana) (UniProt O61059); assay: ST_JUDE_LEISH: Cytotoxicity at 2uM final concentration against transgenic Leishmania Mexicana promastigotes LmGT2 that are glucose transport deficient and complemented with the L. Mexicana glucose transporter 2. Activity is measured by DNA content using SYBR green in vitro

Row | Compound | inhibition [1] [%] | inhibition [2] [%] | inhibition [3] [%]
1 | c1ccc(COc2ccnc(NCCCOc3cccc(CN4CCCCC4)c3)c2)cc1 | 1.52 | 1.04 | -0.05
2 | Cn1nccc1C(=O)NCCNCc1ccc(-c2ccc(-c3nc4cc(C(F)(F)F)ccc4[nH]3)cc2)cc1 | 6.01 | 0.59 | 4.43
3 | O=C(Nc1ccc(OCc2ccccc2)cc1)c1nc2ccccc2nc1Cl | 1.33 | 1.29 | 1.34
4 | C=CCOC(=O)N1CCC(CNCc2cccc(-c3ccc(-c4nc5cc(C(F)(F)F)ccc5[nH]4)cc3)c2)C1 (stereo unspecified) | 2.19 | 2.5 | 1.63
5 | O=C(Nc1ccc(OC(F)(F)F)cc1)NC1CCN(c2ccnc3ccccc23)C1 (stereo unspecified) | 3.08 | 2.41 | 3.12
6 | CS(=O)(=O)NCCCNCc1cccc(-c2cccc(-c3nc4cc(C(F)(F)F)ccc4[nH]3)c2)c1 | -0.01 | -4.31 | -1.5
7 | CCC(C)(C)C1CCc2[nH]c3ccccc3c(=O)c2C1 (stereo unspecified) | 9.6 | 26.9 | 6.59
8 | CCC(C)c1ccc(NC(=O)Nc2ccc(Cn3ncc(N4CCCNCC4)c(Cl)c3=O)cc2)cc1 (stereo unspecified) | 3.78 | 4.71 | -0.01
9 | O=C(Cn1c(CCc2cccc(F)c2F)cc(=O)c2ccccc21)N(Cc1ccc(-c2ccc(C(F)(F)F)cc2)cc1)C1CCN(CCN2CCOCC2)CC1 | 1.92 | 1.75 | 1.28
10 | Clc1ccc(CNc2ccnc(NCc3cccnc3N3CCCC3)n2)c(Cl)c1 | 12.9 | 7.88 | 3.44
11 | CCNc1cc(C(=O)N[C@@H](Cc2ccccc2)[C@H](O)CNCc2ccc3c(c2)OCCO3)cc(N2CCCCS2(=O)=O)c1 | 0.98 | 1.25 | 1.57
12 | COc1cc(C(C)C)ccc1C1CCN(CCCCNC(=O)c2ccc(NC(=O)c3ccc(Cl)cc3)cc2)CC1 | 4.4 | 6.6 | 3.65
13 | Cn1cccc1C(=O)NCC(CCNc1cc(=O)c2ccccc2[nH]1)NCc1cc(Br)cc(Br)c1 (stereo unspecified) | 0.88 | 2.6 | 1.58
14 | CCCCCCNC(=O)C1Cc2c([nH]c3ccccc23)C2(CCN(CCc3ccccc3)CC2)N1 (stereo unspecified) | 2.97 | 0.47 | 0.55
15 | Cc1ccc2[nH]c(C)c(Br)c(=O)c2c1 | -1 | -2.07 | -3.38
16 | Cc1ccc(C(=O)Nc2ccc(F)cc2)cc1-c1nc(NC2CC(C)(C)NC(C)(C)C2)nc2c1ccc(=O)n2-c1c(F)cccc1F | 4.77 | 3.62 | 2.81
17 | O=S(=O)(c1ccc(OC(F)(F)F)cc1)C1CC2CCC(C1)N2S(=O)(=O)c1ccc(Cl)c(C(F)(F)F)c1 (stereo unspecified) | 11.6 | 12.9 | 10.4
18 | COc1cc(C(=O)NC2CCN(Cc3ccccc3)CC2)ccc1-c1cc2cc(Cl)c(Cl)cc2[nH]1 | 3.35 | 4.32 | 2
19 | O=C(C=Cc1ccc(Cl)c(Cl)c1)NCCCCCN1CCCC(CCCNC(=O)/C=C/c2ccccc2)C1 (stereo unspecified) | 3.2 | 3.05 | 3.82

Row | Compound | inhibition [1] [%] | inhibition [2] [%] | inhibition [3] [%]
20 | O=C(CSc1nc2ccccc2c(=O)n1CC1CCCO1)Nc1cc(C(F)(F)F)ccc1Cl (stereo unspecified) | 9.97 | 9.45 | 6.14
21 | O=C(Cc1c[nH]cn1)Nc1cccc(-c2ccc(-c3nc4ccccc4[nH]3)cc2)c1 | 1.81 | 3.82 | -0.08
22 | Cc1cc(N2CCCC2)nc(NC(=N)Nc2cccc(C(F)(F)F)c2)n1 | 6.6 | 7.28 | 2.22
23 | O=C(Nc1cc(Cl)c(Cl)cc1NC(=O)c1cccc(-c2ccccc2)c1O)c1cccc(-c2ccccc2)c1O | 5.1 | 0.97 | 2.6
24 | O=C(NCCCCCN1CCCN(C(=O)Nc2ccc(F)c(C(F)(F)F)c2)CC1)C1CC1c1ccc(Cl)c(Cl)c1 (stereo unspecified) | 2.53 | 2.1 | 0.2
25 | Oc1ccc(Cl)cc1-c1cc(C(F)(F)F)nc(-c2ccccc2)n1 | 7.04 | 5.96 | 8.28
26 | CN1CCN(c2ccnc3ccc(NC(=O)Nc4ccc(-c5ccncc5)c5ccccc45)cc23)CC1 | 3.36 | 0.39 | 5.81
27 | COc1ccc(CNC2CCN(C)CC2)cc1-c1ccc(S(=O)(=O)NCCc2ccccn2)c(F)c1 | 3.16 | 2.16 | 4.77
28 | COc1cc(CCNC(=N)/C=C/c2ccc(Cl)cc2)ccc1Cl | 2.51 | 2.01 | -0.39
29 | CCOc1cccc(C(=O)Nc2cccc(CN3CCCN(Cc4cccc(O)c4)CC3)c2)c1 | 4.67 | 5.58 | 3.26
30 | O=C(C=Cc1ccc(Cl)c(Cl)c1)NCCCCCN1CCC(CCNC(=O)c2ccc3c(c2)OCO3)CC1 | 5.94 | 5.12 | 5.57
31 | CCOC(=O)c1c(NC(=O)c2ccccc2)sc2c(O)c(CN(CC)CC)ccc12 | 12 | 5.42 | 2.36
32 | CC1(C)CC(=O)c2c(O)cc(OCc3ccncc3)cc2O1 | 2.92 | 0.56 | 0.66
33 | O=S(=O)(NCCN1CCCC1)c1ccc(-c2cccc(CNCc3ccc(F)cc3)c2)cc1 | 1.16 | 1.09 | -0.22
34 | COc1ccc(-c2ccc(CNC(=O)c3ccc(Cl)cc3)c(F)c2)cc1CN1CCCN(C)CC1 | 3.27 | 0.3 | 1.71
35 | CC(=O)c1ccc2c(c1)CCN(CCC1CCC(NC(=O)c3cc4ccccc4[nH]3)CC1)CC2 (stereo unspecified) | 2.67 | -0.31 | 3.71
36 | CCOc1cc(C=NNc2nc(C)cc(-n3nc(C)cc3C)n2)ccc1O | 1.32 | -0.22 | 3.45
37 | CCN(CCCN1CCCCC1)c1cc(C)nc(Nc2cc(C(F)(F)F)ccc2C)n1 | -1.35 | 0.37 | 0
38 | CN1CCC(Oc2ccc(CN3CC[C@H](NC(=O)c4cc(F)cc(F)c4)C3)c3ccccc23)C1 (stereo partly specified) | 7.53 | 1.81 | 3.76

Row | Compound | inhibition [1] [%] | inhibition [2] [%] | inhibition [3] [%]
39 | CC(C)C[C@H](NC(=O)c1ccc(OCCN2CCOCC2)cc1)C(=O)N[C@H](/C=N/NC(=O)OC(C)(C)C)CCc1ccccc1 | 9.41 | 8.52 | 5.94
40 | O=C(/C=C/c1ccc(Cl)c(Cl)c1)NCCCCCN1CCN(C(=O)Nc2ccc(Cl)c(C(F)(F)F)c2)CC1 | 2.17 | 0.61 | -1.28
41 | COC(=O)c1ccc2nc(-c3cc(-c4cccc(-c5ccccc5)c4)cnc3N)[nH]c2c1 | 5.22 | 5.28 | 4.17
42 | N#Cc1ccc2[nH]c(-c3cc(-c4cccc(F)c4)cnc3N)nc2c1 | 6.56 | 7.71 | 3.77
43 | Cc1ccc2cc(NCCCCCCCCON3C(N)=NC(N)=NC34CCCCC4)ccc2n1 | 8.51 | 8.23 | 9.59
44 | C[C@@H]1CN(C(c2cccc(O)c2)c2cccc(C(=O)N(C)c3cccc(F)c3)c2)[C@@H](C)CN1C(c1cccc(O)c1)c1cccc(C(=O)N(C)c2cccc(F)c2)c1 (stereo partly specified) | 3.79 | 2.73 | 2.45
45 | CC(C)CSc1cc(C(=O)Nc2cc(Cl)ccc2O)ccn1 | -0.74 | -0.12 | -2.72
46 | COc1ccc2ncc(F)c(CCN3CC[C@@H](CNCc4nc5c(cc4C)SCC(=O)N5)C3)c2n1 | 3.29 | 3.35 | 0.49
47 | Cc1ccccc1CN1CCCN(Cc2ccc(C(=O)Nc3ccc(C(C)(C)C)cc3)cc2)CC1 | 6.33 | 3.39 | 3.55
48 | O=C(N[C@@H](Cc1cc(F)cc(F)c1)[C@H](O)CNCc1cccc(C(F)(F)F)c1)c1cc(C2CCCC2)cc(N2CCCC2=O)c1 | 1.51 | 1.51 | 1.95
49 | COc1ccc(CNCc2ccc(-c3ccc(-c4nc5cc(C(F)(F)F)ccc5[nH]4)cc3)cc2)cc1 | 3.97 | 1.19 | 3.06
50 | N=C(N)NC(=O)Nc1cc(Cl)c(F)c(Cl)c1 | 3.91 | 4.24 | 0.63
51 | Cc1cccc2nc(-c3cccc(-c4ccc(NC(=O)CC5NC(=O)c6ccccc65)cc4)c3)[nH]c12 (stereo unspecified) | 8.73 | 9.29 | 7.01
52 | Cc1cc2c(cc1C(F)(F)F)N(C(=O)Nc1cc(OCCN(C(C)C)C(C)C)cc(C(F)(F)F)c1)CC2 | 10.4 | 9.23 | 6.19
53 | N#Cc1ccc2c(c1)CCN(CCC1CCC(NC(=O)c3cc4ccccc4[nH]3)CC1)CC2 (stereo unspecified) | 8.94 | 5.71 | 6.21
54 | O=C(/C=C/c1ccc(Cl)c(Cl)c1)N1CCC(C(O)CN2CCC(c3c[nH]c4ccccc34)CC2)CC1 (stereo unspecified) | 2.18 | 1.82 | 0.09
55 | COc1ccccc1N1CCN(Cc2c(O)ccc3cc(Br)ccc23)CC1 | 5.54 | 4.31 | 6.16
56 | CC1CN(c2ncc(-c3ccc(CNC4Cc5ccccc5C4)cc3)cn2)CC(C)N1 (stereo unspecified) | 2.69 | 2.64 | 0.64
57 | Cc1ccc(C(=O)Nc2cccc(CN3CCCN(Cc4ccc(O)cc4)CC3)c2)cc1 | 1.89 | 0.24 | -7.6
